Our source for the fluorescence change (max-min) values is PubChem BioAssay AID1741 (Vanderbilt High Throughput Screening Facility, 2009).

Hit rate of the full screen: of about 1,700 compounds, about 150 (8.8%) were called active. Inconclusive results (about 19%) are left out.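 Rule for the calls: active = fluorescence change differing from the plate's solvent-only control wells at 99.7% confidence in both duplicates, whether higher or lower; inconclusive = differs from solvent controls in only one of two duplicates; inactive = the rest.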 These entries were drawn from the full list.

The target in this experiment is Muscarinic acetylcholine receptor M4 (Rattus norvegicus) (UniProt P08485). The experiment in a line: agonist activity at rat M4 receptor, confirmation, counter-screen for M1 allosteric modulator project, cell-based, agonist mode (AID 1741). To be noted: CHO M4/Gqi5 cells, Fluo-4 calcium fluorescence, at 10 µM, actives lie on both sides. A general note: A counterscreen serves to expose hits that act by an unwanted route or on another target.
Sequence of Muscarinic acetylcholine receptor M4 (Rattus norvegicus) (P08485 whole entry, looked up): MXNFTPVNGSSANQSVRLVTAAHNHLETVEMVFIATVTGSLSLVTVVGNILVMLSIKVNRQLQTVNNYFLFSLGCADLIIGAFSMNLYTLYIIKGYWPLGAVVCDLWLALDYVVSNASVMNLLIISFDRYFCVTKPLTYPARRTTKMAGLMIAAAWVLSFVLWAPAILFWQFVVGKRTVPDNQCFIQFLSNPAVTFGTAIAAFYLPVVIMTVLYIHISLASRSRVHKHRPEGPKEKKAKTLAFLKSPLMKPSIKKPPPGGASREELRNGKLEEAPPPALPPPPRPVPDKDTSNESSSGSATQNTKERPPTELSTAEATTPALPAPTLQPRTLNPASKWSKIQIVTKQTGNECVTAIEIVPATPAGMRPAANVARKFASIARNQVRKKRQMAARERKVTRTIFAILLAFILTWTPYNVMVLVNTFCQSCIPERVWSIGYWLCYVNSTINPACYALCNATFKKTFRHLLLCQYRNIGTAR
For `CN1C(=O)c2ccc(NC(=O)c3c(F)c(F)c(F)c(F)c3F)cc2C1=O`, the fluorescence change (max-min) was -27.8 (inactive).
On to `Fc1ccc2[nH]c3c(N4CCSCC4)ncnc3c2c1`, for which the fluorescence change (max-min) was -68.8 (inactive).
In the case of `CCOc1ccc(NC(=O)N2CC=C(n3c(=O)[nH]c4ccccc43)CC2)cc1` it was -26.4 (inactive); in that of `Cc1cc(NC(=O)COc2ccc(Cl)cc2Cl)n(CCC#N)n1`, -13.8 (inactive).
In the case of `CCOc1ccc2[nH]c(=O)c(CN(Cc3nnnn3Cc3ccccc3)CC3CCCO3)cc2c1` (configuration not stated) it was -7.46 (inactive); in that of `CC(=O)OC(C)C[N+](C)(C)C` (configuration not stated), 146 (active).
For the compound `c1ccc2c(c1)OCC(CNc1ncnc3nc[nH]c13)O2` (configuration not stated), the fluorescence change (max-min) was 1130 (active).
Under `CC(C)(C)c1cc(CN2CCN(CCC#N)CC2)cc(C(C)(C)C)c1O` stands -27.3 (inactive); under `COc1ccc(C(C(O)C(=O)c2c[nH]c3ccccc23)N2CCN(c3ccccc3)CC2)cc1` (configuration not stated), -6.79 (inactive); under `COCCNC(=O)C(c1ccc(C)o1)N(Cc1cccs1)C(=O)c1snc(C(N)=O)c1N` (configuration not stated), -6.44 (inactive).
As for `COc1ccccc1N1CCN(C(=O)c2c(-c3c(Cl)cccc3Cl)noc2C)CC1`, the fluorescence change (max-min) is -27 (inactive).
In the case of `CCOc1cc(N2CCOCC2)c(OCC)cc1NC(=O)COc1cccc2cccnc12` it was -39.2 (inactive); in that of `COc1cc(C(=O)Nc2oc(-c3ccccc3)c(-c3ccccc3)c2C#N)cc(OC)c1OC`, -47.4 (inactive); in that of `COc1ccccc1NC(=O)CSc1nnc(Cn2nnc(-c3ccccc3)n2)n1-c1ccccc1`, -51.1 (inactive).
Under `C(=N\n1cnnc1)/c1cccnc1` stands -25.3 (inactive); under `COc1ccc(N(C(=O)c2cccnc2)S(=O)(=O)c2ccc3c(c2)n(C)c(=O)n3C)cc1`, -59.4 (inactive).
`COc1cccc(-n2cc3c(c2-c2ccccc2)c(=O)n(C)c(=O)n3C)c1`: the fluorescence change (max-min) was -42.2 (inactive).
In the case of `O=C(Cn1cc(C(=O)c2cccs2)c2ccccc21)NCc1cccs1` it was -25 (inactive).
Under `COc1ncnc2c1N=C1CC(C)(C)CC(N)=C1S2` stands 136 (active).
In the case of `FC(F)(F)COc1nc(N2CCCCC2)nc(N2CCNCC2)n1` it was -26.5 (inactive); in that of `COc1ccccc1NC1=NC(c2ccc(Cl)cc2)N=C(N)N1` (configuration not stated), -38.9 (inactive).
In the case of `CCCN1CC=C2C(C#N)=C(N)C(C#N)(C#N)C(c3cc(OC)ccc3OC)C2C1` (configuration not stated), the fluorescence change (max-min) is 84.1 (inactive).
Under `O=C(NCCC1=CCCCC1)C1CCN(Cc2cnn(-c3ccccc3)c2-n2cccc2)CC1` stands -67.1 (inactive); under `COc1ccc(NC(=O)C2CCCN(S(=O)(=O)c3cccc4cccnc34)C2)cc1OC` (configuration not stated), -56.1 (inactive).
As for `CCN=C1SC(CC(=O)Nc2ccc(C)cc2)C(=O)N1CC` (configuration not stated), the fluorescence change (max-min) was -71.4 (active).
`Nc1ccc(SCCN2C(=O)c3ccccc3C2=O)cc1`: the fluorescence change (max-min) is -77.3 (inactive).
Under `O=C(CSc1nnc(-c2ccco2)n1Cc1ccccc1)NC(=O)NCc1ccco1` stands -23.1 (inactive).
